± gives the standard deviation of the averaged measurements. Targets with the largest changes are over-represented here; the source holds about 6,200 in all.
Compound: Nc1ncnc2c1ncn2[C@@H]1O[C@H](COP(=O)(O)OP(=O)(O)NP(=O)(O)O)[C@@H](O)[C@H]1O [adenylyl imidodiphosphate]
Test: NP40-soluble protein abundance relative to vehicle (solubility fold change) (ratio); higher = more soluble protein in presence of AMP-PNP
Outline: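 Jurkat crude lysate prepared with a Dounce homogeniser was treated at eight concentrations spanning 0.1 to 10 mM, 10 min at room temperature then 3 min at 37 °C. Solubilisation with 0.8% NP40 and benzonase and ultracentrifugation preceded TMT labelling of the supernatant for LC-MS/MS. Fold change against the detergent-processed vehicle was determined per replicate from vsn-normalised intensities, across three independent experiments.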

Sequence of UniProt P20248 (P20248 whole entry): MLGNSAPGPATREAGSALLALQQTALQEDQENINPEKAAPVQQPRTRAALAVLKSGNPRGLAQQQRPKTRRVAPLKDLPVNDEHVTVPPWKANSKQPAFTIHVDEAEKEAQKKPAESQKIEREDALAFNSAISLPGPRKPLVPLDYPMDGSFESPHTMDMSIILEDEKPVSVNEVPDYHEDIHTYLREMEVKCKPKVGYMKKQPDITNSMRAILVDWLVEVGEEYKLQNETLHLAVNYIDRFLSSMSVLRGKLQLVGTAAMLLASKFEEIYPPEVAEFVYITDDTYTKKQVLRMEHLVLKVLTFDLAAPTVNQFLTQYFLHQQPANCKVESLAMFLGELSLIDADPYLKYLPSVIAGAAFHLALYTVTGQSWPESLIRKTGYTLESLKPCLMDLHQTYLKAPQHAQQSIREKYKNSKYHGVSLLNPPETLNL
Sequence of UniProt P16403 (P16403 whole entry): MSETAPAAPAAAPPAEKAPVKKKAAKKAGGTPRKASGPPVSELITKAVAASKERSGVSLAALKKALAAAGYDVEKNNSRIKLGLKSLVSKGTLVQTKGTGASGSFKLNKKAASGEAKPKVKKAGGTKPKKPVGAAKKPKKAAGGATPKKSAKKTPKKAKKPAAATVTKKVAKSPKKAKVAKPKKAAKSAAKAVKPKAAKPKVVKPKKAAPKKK
Sequence of UniProt Q13105 (Q13105 whole entry): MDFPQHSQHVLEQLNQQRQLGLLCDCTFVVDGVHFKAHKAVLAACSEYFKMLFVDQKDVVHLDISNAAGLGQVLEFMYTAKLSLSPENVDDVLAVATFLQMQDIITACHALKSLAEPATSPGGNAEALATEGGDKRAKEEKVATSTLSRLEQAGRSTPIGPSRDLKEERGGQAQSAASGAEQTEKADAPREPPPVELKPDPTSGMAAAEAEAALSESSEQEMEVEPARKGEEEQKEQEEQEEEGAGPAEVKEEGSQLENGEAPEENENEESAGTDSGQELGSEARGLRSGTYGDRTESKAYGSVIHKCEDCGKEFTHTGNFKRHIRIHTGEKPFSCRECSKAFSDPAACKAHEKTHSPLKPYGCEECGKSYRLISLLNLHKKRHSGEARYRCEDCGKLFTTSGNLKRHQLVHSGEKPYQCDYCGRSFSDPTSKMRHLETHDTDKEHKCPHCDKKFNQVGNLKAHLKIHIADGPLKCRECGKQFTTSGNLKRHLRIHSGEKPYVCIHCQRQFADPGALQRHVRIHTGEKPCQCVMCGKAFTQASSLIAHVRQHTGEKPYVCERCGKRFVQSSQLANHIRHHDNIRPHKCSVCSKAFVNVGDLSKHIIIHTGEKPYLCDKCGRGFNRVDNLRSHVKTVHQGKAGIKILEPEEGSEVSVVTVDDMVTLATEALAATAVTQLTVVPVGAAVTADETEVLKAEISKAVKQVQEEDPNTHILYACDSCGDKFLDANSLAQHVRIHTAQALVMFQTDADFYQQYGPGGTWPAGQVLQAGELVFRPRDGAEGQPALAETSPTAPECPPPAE
Sequence of UniProt P60228 (P60228 whole entry): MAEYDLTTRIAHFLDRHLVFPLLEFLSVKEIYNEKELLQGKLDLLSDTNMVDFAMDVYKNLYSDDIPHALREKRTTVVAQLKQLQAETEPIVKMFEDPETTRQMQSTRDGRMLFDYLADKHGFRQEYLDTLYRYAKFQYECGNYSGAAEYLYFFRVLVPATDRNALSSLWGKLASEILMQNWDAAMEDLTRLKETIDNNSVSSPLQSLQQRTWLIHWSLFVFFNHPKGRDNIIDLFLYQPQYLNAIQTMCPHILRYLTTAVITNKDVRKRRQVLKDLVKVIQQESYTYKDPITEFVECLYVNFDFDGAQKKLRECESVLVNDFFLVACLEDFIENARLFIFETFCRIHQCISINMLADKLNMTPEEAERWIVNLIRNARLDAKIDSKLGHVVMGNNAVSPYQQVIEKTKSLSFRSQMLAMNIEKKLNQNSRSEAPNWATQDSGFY
Sequence of UniProt P42696 (P42696 whole entry): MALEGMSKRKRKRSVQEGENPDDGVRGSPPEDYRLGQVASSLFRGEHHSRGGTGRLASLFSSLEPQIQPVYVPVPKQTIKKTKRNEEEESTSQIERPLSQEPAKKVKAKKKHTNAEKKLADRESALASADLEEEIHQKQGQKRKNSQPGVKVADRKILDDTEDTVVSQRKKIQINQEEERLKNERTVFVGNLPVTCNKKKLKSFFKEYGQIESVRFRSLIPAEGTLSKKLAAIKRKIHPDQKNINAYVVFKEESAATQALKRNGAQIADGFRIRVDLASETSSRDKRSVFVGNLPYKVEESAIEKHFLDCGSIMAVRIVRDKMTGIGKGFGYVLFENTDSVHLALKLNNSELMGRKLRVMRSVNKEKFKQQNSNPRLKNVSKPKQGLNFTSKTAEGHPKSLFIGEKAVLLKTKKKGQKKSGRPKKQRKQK
Sequence of UniProt P29374 (P29374 whole entry): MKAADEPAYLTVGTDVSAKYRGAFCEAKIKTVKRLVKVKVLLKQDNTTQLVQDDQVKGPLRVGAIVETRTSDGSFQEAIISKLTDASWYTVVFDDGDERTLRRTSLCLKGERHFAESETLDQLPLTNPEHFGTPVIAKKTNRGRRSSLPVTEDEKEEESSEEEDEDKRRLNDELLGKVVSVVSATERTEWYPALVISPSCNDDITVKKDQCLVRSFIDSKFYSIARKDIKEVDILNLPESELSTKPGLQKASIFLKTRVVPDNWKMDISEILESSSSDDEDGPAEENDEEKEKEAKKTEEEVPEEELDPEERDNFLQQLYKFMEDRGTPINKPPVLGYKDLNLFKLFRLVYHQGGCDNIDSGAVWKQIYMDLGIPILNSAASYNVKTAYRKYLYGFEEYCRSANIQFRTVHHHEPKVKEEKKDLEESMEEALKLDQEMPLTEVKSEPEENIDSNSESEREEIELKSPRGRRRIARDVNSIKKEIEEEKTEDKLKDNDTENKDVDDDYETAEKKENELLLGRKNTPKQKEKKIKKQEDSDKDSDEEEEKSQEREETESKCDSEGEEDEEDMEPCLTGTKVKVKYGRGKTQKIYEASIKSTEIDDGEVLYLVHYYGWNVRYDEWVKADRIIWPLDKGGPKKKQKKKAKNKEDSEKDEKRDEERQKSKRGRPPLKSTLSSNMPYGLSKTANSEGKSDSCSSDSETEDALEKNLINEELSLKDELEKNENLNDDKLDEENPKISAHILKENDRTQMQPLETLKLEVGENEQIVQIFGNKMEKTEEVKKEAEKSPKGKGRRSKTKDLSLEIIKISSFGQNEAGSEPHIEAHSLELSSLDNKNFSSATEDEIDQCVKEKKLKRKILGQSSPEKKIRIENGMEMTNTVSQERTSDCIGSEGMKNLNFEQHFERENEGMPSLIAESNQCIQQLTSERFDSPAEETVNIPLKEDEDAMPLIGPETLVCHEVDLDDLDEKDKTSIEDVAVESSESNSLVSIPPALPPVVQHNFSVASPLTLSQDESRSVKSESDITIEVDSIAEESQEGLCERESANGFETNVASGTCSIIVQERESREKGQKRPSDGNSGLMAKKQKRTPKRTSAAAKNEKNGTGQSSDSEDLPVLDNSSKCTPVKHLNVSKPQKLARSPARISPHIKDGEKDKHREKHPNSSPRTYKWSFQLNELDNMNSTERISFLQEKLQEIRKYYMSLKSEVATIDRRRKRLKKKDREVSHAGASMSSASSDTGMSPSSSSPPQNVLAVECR
Sequence of UniProt P23246 (P23246 whole entry): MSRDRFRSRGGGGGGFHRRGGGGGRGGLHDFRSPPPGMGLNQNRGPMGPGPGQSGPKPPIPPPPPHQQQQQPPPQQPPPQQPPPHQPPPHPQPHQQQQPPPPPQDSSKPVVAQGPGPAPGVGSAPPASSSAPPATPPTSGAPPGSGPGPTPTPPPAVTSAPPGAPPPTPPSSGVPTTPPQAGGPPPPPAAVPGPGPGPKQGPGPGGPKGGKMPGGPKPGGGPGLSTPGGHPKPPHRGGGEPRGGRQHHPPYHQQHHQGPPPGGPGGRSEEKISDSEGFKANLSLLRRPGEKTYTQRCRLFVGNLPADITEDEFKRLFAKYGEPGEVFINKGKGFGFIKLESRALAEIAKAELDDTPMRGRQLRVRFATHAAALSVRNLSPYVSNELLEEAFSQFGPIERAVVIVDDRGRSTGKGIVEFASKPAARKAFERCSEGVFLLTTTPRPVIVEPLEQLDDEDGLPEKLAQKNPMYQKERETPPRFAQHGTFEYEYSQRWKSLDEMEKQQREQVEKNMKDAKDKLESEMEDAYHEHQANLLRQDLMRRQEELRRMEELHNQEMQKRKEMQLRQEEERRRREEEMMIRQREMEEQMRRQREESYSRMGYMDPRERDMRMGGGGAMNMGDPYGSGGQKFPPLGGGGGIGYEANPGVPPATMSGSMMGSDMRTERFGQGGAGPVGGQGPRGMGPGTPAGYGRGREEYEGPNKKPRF
Sequence of UniProt O75475 (O75475 whole entry, one chain of several): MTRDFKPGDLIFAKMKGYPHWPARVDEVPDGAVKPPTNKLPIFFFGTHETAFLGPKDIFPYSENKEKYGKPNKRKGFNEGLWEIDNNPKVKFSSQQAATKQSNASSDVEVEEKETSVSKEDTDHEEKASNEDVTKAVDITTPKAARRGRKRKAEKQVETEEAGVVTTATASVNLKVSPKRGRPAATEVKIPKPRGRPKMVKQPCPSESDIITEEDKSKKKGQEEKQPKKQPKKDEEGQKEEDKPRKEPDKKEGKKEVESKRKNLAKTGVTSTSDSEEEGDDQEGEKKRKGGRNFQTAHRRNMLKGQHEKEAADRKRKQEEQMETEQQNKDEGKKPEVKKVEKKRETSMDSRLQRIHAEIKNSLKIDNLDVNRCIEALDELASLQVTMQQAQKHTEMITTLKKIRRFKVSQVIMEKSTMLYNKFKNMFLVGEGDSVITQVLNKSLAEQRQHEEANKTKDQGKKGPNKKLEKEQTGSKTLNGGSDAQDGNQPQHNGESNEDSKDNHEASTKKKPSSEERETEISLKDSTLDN
Sequence of UniProt Q10589 (Q10589 whole entry): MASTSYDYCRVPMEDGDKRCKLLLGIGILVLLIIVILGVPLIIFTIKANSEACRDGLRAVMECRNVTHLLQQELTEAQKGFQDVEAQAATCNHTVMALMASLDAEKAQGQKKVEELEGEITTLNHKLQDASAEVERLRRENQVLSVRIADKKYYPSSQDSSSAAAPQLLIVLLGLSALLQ

Target	NP40-soluble protein abundance (concentration: 1mM)	NP40-soluble protein abundance (concentration: 2mM)	NP40-soluble protein abundance (concentration: 4mM)	NP40-soluble protein abundance (concentration: 6mM)	NP40-soluble protein abundance (concentration: 8mM)	NP40-soluble protein abundance (concentration: 10mM)
UniProt P05771|P05771-2	1.05 ± 0.019	1.03 ± 0.016	1.04 ± 0.029	1.04 ± 0.012	1.05 ± 0.017	1.04 ± 0.03
PRIM2 (UniProt P49643)	0.996 ± 0.022	0.954 ± 0.018	1 ± 0.013	1.02 ± 0.044	1.02 ± 0.027	1.02 ± 0.029
HIST1H1C (UniProt P16403)	1.02 ± 0.05	1.13 ± 0.042	1.07 ± 0.023	1.17 ± 0.06	1.2 ± 0.095	1.54 ± 0.15
UniProt O95251|O95251-4	1.11 ± 0.031	1.17 ± 0.06	1.18 ± 0.063	1.2 ± 0.073	1.25 ± 0.077	1.36 ± 0.088
HNRNPH2 (UniProt P55795)	0.9889 ± 0.0045	0.934 ± 0.086	0.946 ± 0.028	0.947 ± 0.023	0.9566 ± 0.0082	0.908 ± 0.019
FARS2 (UniProt O95363)	0.9733 ± 0.0048	0.856 ± 0.13	0.943 ± 0.01	0.9111 ± 0.0032	0.919 ± 0.033	0.876 ± 0.029
ARID4A (UniProt P29374)	1.06 ± 0.053	1.07 ± 0.039	1.07 ± 0.036	1.03 ± 0.031	1.01 ± 0.032	1.07 ± 0.033
UniProt O95782|O95782-2	0.994 ± 0.03	0.953 ± 0.058	1.07 ± 0.046	1.09 ± 0.044	1.13 ± 0.021	1.13 ± 0.056
GRB2 (UniProt P62993)	0.985 ± 0.035	0.943 ± 0.046	0.946 ± 0.023	0.972 ± 0.01	0.944 ± 0.037	0.918 ± 0.024
RPL7 (UniProt P18124)	0.966 ± 0.094	0.953 ± 0.039	0.962 ± 0.07	0.895 ± 0.056	0.902 ± 0.097	0.985 ± 0.024
VASP (UniProt P50552)	1.02 ± 0.03	1.09 ± 0.078	1.03 ± 0.033	1.01 ± 0.015	0.999 ± 0.046	0.9961 ± 0.0094
CCNA2 (UniProt P20248)	1.03 ± 0.042	1.07 ± 0.057	1.01 ± 0.033	1.01 ± 0.028	0.975 ± 0.014	1.04 ± 0.071
HSPA14 (UniProt Q0VDF9)	1.01 ± 0.046	0.998 ± 0.032	1.01 ± 0.034	1.012 ± 0.0091	1.03 ± 0.059	1.02 ± 0.049
UniProt Q06787|Q06787-3|Q06787-5|Q06787-8|Q06787-9|Q06787-7	1.05 ± 0.04	1.11 ± 0.013	1.1 ± 0.02	1.22 ± 0.066	1.24 ± 0.016	1.36 ± 0.02
UniProt Q10589|Q10589-2	1.0272 ± 0.00052	1.04 ± 0.011	1.03 ± 0.025	1.03 ± 0.028	1.05 ± 0.056	1.04 ± 0.048
UniProt Q13105|Q13105-2|Q13105-3	1.01 ± 0.06	1.011 ± 0.0042	1.03 ± 0.028	1.04 ± 0.057	1.04 ± 0.051	1.07 ± 0.072
UniProt P41227|P41227-2	1.02 ± 0.036	1.07 ± 0.06	1.09 ± 0.03	1.15 ± 0.081	1.12 ± 0.052	1.18 ± 0.039
UniProt Q01826|Q01826-2	1.03 ± 0.033	1.07 ± 0.05	1.03 ± 0.051	0.985 ± 0.037	0.985 ± 0.026	1.01 ± 0.05
RBM34 (UniProt P42696)	1.07 ± 0.069	1.12 ± 0.044	1.15 ± 0.082	1.23 ± 0.12	1.23 ± 0.12	1.36 ± 0.16
ARL3 (UniProt P36405)	0.9899 ± 0.0033	0.945 ± 0.031	0.995 ± 0.048	0.988 ± 0.052	1.03 ± 0.041	0.99 ± 0.042
PARP1 (UniProt P09874)	1.06 ± 0.018	1.09 ± 0.05	1.21 ± 0.016	1.39 ± 0.027	1.51 ± 0.071	1.59 ± 0.11
GCLC (UniProt P48506)	0.993 ± 0.027	0.928 ± 0.043	0.976 ± 0.033	0.941 ± 0.014	0.963 ± 0.029	0.922 ± 0.02
UniProt P18433|P18433-2|P18433-3|P18433-4	1.029 ± 0.0089	1.03 ± 0.027	1.03 ± 0.032	0.987 ± 0.023	1.02 ± 0.018	1.03 ± 0.036
UniProt Q01085-2	0.997 ± 0.044	0.976 ± 0.057	0.992 ± 0.029	0.957 ± 0.037	0.9409 ± 0.0074	0.952 ± 0.032
UniProt O75475|V9GYT7	1.08 ± 0.028	1.21 ± 0.042	1.24 ± 0.056	1.34 ± 0.057	1.34 ± 0.024	1.37 ± 0.023
CIAO1 (UniProt O76071)	1.02 ± 0.021	0.986 ± 0.024	1.01 ± 0.053	1.01 ± 0.044	1 ± 0.021	0.978 ± 0.028
UniProt P60228	1.04 ± 0.073	1.04 ± 0.077	1.1 ± 0.11	1.18 ± 0.12	1.24 ± 0.12	1.33 ± 0.2
FASN (UniProt P49327)	0.959 ± 0.021	0.874 ± 0.091	0.941 ± 0.026	0.913 ± 0.026	0.917 ± 0.035	0.896 ± 0.036
SFPQ (UniProt P23246)	1.15 ± 0.054	1.25 ± 0.076	1.41 ± 0.12	1.68 ± 0.26	1.75 ± 0.28	2.02 ± 0.41
PCNA (UniProt P12004)	1.008 ± 0.0098	0.998 ± 0.012	0.957 ± 0.012	0.973 ± 0.015	0.951 ± 0.018	0.935 ± 0.024
